Results: PubChem BioAssay (Tox21)
Several values for one entry are separate records, joined by “and”; a condition that tells them apart may be missing. Equal values may be shown once. Inconclusive results are not listed. Where a call stands in place of a potency, no number is given. The source holds several records for some structures; these can differ, active in one and inactive in another. Activity calls are given as the source filed them. The call rests on the fitted dose curve; in most records, active means well fitted inhibition curve with a large enough effect in the signal ratio in the repeat runs (not every such curve was filed as active); inconclusive means weak or mixed curves; inactive means flat fitted curve, though single readings scatter; the % refers to the signal ratio.
Potency means the concentration at half of the fitted maximal effect.

These molecules were tested against Progesterone receptor (Homo sapiens) (UniProt P06401) (assay: qHTS assay to identify small molecule antagonists of the progesterone receptor (PR) signaling pathway (AID 1346795)). Conditions: PR-UAS-bla HEK293T, beta-lactamase FRET ratio, 16 h; series mostly up to 92.4 µM; activity change, negative = inhibition: at the top concentration.
Chain of Progesterone receptor (Homo sapiens) (P06401 whole entry, looked up): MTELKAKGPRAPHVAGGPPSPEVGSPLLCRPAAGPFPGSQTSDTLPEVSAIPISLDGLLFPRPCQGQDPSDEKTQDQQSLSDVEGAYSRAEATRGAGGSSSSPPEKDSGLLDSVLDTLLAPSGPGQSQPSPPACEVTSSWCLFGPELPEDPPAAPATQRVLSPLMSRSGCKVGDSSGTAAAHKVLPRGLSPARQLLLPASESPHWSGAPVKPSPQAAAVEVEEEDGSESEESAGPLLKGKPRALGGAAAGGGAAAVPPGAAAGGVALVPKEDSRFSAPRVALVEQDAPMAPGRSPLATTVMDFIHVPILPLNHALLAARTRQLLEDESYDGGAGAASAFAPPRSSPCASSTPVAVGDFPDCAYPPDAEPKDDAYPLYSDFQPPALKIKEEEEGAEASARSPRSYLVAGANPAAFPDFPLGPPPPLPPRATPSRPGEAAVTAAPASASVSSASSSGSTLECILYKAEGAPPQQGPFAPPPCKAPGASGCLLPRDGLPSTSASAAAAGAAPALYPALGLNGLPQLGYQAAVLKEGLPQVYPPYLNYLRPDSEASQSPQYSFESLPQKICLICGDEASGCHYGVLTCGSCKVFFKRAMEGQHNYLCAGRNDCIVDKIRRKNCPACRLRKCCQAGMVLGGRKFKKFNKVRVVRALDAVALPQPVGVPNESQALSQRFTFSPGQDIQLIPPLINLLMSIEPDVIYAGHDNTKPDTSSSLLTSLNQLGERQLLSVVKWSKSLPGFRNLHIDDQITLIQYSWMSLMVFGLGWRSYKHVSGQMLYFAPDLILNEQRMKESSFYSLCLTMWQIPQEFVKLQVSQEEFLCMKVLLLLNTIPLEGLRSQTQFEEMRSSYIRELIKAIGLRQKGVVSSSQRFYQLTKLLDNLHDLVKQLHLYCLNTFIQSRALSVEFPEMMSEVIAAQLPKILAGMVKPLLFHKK
Excerpt: National Center for Advancing Translational Sciences [NCATS]
NIH Chemical Genomics Center [NCGC]
U.S. Environmental Protection Agency [EPA]
National Institutes of Environmental Health Sciences [NIEHS]
National Toxicology Program [NTP]
U.S. Food and Drug Administration [FDA]
Progesterone receptor (PR), a nuclear hormone receptor, plays an important role in development, metabolic homeostasis and reproduction. […] Endocrine disrupting chemicals (EDCs) and their interactions with steroid hormone receptors like PR causes disruption of normal endocrine function. To identify the compounds that inhibit PR signaling, a PR-UAS-bla GripTite cell line i.e. PR-UAS-bla HEK293T (Invitrogen, Carlsbad, CA, USA) containing a beta-lactamase reporter gene under the control of an Upstream Activator Sequence (UAS) was used to screen Tox21 10K compound library.
Tox21 Assay Protocol Summary:
PR-UAS-bla HEK293T cells were dispensed at 3,000 cells/4 uL of assay medium containing 2% charcoal stripped FBS per well into black wall/clear-bottom 1536-well plates using a Multidrop Combi (ThermoFisher Scientific, Waltham, MA) dispenser. After the assay plates were incubated at a 37C and 5% CO2 for 6 hr, 23 nL of compounds dissolved in DMSO, positive controls or DMSO only was transferred to the assay plate by a Pintool station (Kalypsys, San Diego, CA), followed by addition of 1 uL (1nM as final concentration) of Promegestone (R5020) in assay medium using a BioRAPTR FRD (Flying Reagent Dispenser, Aurora Discovery, San Diego, CA). The plates were incubated at 37C and 5% CO2 for 16 hr. Then 1 uL of LiveBLAzer B/G FRET substrate was added using a FRD. After the plates were incubated at room temperature for 2 hours, fluorescence intensity was measured by an Envision plate reader (PerkinElmer, Shelton, CT).
In the case of Nc1ccc(Cl)cc1Cl, the Potency is reported as “inactive”.
COc1cccc2c1C(=O)c1c(O)c3c(c(O)c1C2=O)C[C@@](O)(C(=O)CO)C[C@@H]3O[C@H]1C[C@H](N)[C@H](O)[C@H](C)O1 was tested, and the Potency was 2.73 µM (active) and 9.44 µM (active).
With c1ccncc1 the Potency was “inactive”.
C/C=C/C(=O)O was tested, and the Potency was “inactive”.
c1ccc2c(c1)c1cccc3ccc4cccc2c4c31 was tested, and the Potency was “inactive”.
With Cc1cc2nc3c(=O)[nH]c(=O)nc-3n(C[C@H](O)[C@H](O)[C@H](O)CO)c2cc1C the activity change, negative = inhibition was -6.9% [at 18.9 µM] (inactive).
CCCCC(CC)COCC1CO1 (stereo not given) was tested, and the Potency was “inactive”.
CCCCOCCOCCOCCO was tested, and the “activity change, negative = inhibition” value was 7.29% [at 42.5 µM] (inactive).
With CN(C)C(=N)N=C(N)N the Potency was “inactive”.
In the case of COC(=O)c1ccccc1, the Potency is reported as “inactive”.
For Cc1ccc(C)c(O)c1C, the Potency was “inactive”.
Nc1ccc(S(=O)(=O)Nc2cnc3ccccc3n2)cc1 was tested, and the Potency was “inactive”.
In the case of O=C(c1ccccc1)c1ccc(O)cc1O, the Potency is reported as 15.7 µM (active) and 19.3 µM (active).
With O=C(COc1ccc(Cl)cc1)N1CCN(Cc2ccc3c(c2)OCO3)CC1 the Potency was 54.5 µM (active).
In the case of CCOCCOCCO, the Potency is reported as “inactive”.
For CC(C)OC=O, the “activity change, negative = inhibition” value was -4.85% (inactive).
With CC1=CCC(C(C)(C)O)CC1 (stereo not given) the Potency was “inactive”.
In the case of COc1ccc(OC)c(C(O)CNC(=O)CN)c1 (stereo not given), the Potency is reported as “inactive”.
COC(C)COC(C)COC(C)CO (stereo not given) was tested, and the “activity change, negative = inhibition” value was -3.92% (inactive).
With O=CCc1ccccc1 the “activity change, negative = inhibition” value was 7.86% (inactive).
For CCCC(=O)O, the Potency was “inactive”.
With c1ccc2c(c1)Oc1ccccc1S2 the Potency was “inactive”.
With CC1=CC2C3CC(C=C3C)C2C1 (stereo not given) the Potency was “inactive”.
Cc1cccc([N+](=O)[O-])c1C was tested, and the Potency was “inactive”.
CC(CCC(=O)O)(c1ccc(O)cc1)c1ccc(O)cc1 was tested, and the Potency was “inactive”.
CCCCC(CC)COP(=O)(OCC(CC)CCCC)OCC(CC)CCCC (stereo not given) was tested, and the Potency was “inactive”.
For CCC(C)CO (stereo not given), the Potency was “inactive”.
CCCCOCCOCCO was tested, and the Potency was “inactive”.
CC(C)CC(C)(O)C#CC(C)(O)CC(C)C (stereo not given) was tested, and the “activity change, negative = inhibition” value was -16.3% (inactive).
With OC[C@H]1O[C@@H]2O[C@H]3[C@H](O)[C@@H](O)[C@@H](O[C@H]4[C@H](O)[C@@H](O)[C@@H](O[C@H]5[C@H](O)[C@@H](O)[C@@H](O[C@H]6[C@H](O)[C@@H](O)[C@@H](O[C@H]7[C@H](O)[C@@H](O)[C@@H](O[C@H]8[C@H](O)[C@@H](O)[C@@H](O[C@H]1[C@H](O)[C@H]2O)O[C@@H]8CO)O[C@@H]7CO)O[C@@H]6CO)O[C@@H]5CO)O[C@@H]4CO)O[C@@H]3CO the “activity change, negative = inhibition” value was -10.2% (inactive).
For CCCCC(CC)COC(=O)c1ccc(N(C)C)cc1 (stereo not given), the “activity change, negative = inhibition” value was -25.1% (inactive).
Cc1ccc2c(n1)Oc1ccc(C(C)C(=O)OCC(=O)N(C)C)cc1C2 (stereo not given) was tested, and the Potency was “inactive”.
For CC(C)OB(OC(C)C)OC(C)C, the Potency was “inactive”.
C[C@]12CCC(=O)C=C1CC[C@@H]1[C@@H]2C(=O)C[C@@]2(C)[C@H]1CC[C@]2(O)C(=O)CO was tested, and the Potency was 11.9 µM (active).
c1ccc(Nc2ccccc2)cc1 was tested, and the Potency was 48.5 µM (active) and inactive.
In the case of COc1ccccc1/C=C/C=O, the “activity change, negative = inhibition” value is reported as 0.703% (inactive).
With Cc1ccc(C(=O)c2cc(O)c(O)c([N+](=O)[O-])c2)cc1 the Potency was 23.7 µM (active).
In the case of CN(C)CCC=C1c2ccccc2CCc2ccccc21, the Potency is reported as 54.5 µM (active).
Cn1cnc([N+](=O)[O-])c1Sc1ncnc2nc[nH]c12 was tested, and the “activity change, negative = inhibition” value was -8.02% [at 42.5 µM] (inactive).
With CC(=O)c1ccccn1 the Potency was “inactive”.
